# Bioassay records from PubChem.
# Most compounds without a hit are left out; they make up all but 12% or so of the library.
# BAZ2B inh: BAZ2B (human) inhibition; Q9UIF8; AlphaScreen BAZ2B-H3K14Ac peptide displacement; Potency, µM (titrated, usually from 114 µM), inactives show at the highest dose activity change, negative = inhibition, most hits filed as inhibitors; 4.4% of 360,000 active; note: potency is the fitted concentration of half-maximal effect; % is set by controls: 0 for no effect and ±100 for the full control effect; nearly all actives have a fitted effect of over 60% in size
#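 AlphaScreen displacement: compounds (up to 110uM) incubated 30 min at room temperature with a preformed 50 nM BAZ2B/50 nM biotinylated H3K14Ac peptide complex in PBS pH 7.4 with Tween-20. Donor and acceptor beads at 10 ug/mL final added, 20 min light-protected before reading.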
# JMJD2A Tudor: JMJD2A Tudor domain (human) inhibition. O75164. AlphaScreen JMJD2A-Tudor / H3K4me3 peptide binding. Potency, µM (titrated, usually from 114 µM), for the others: top-dose activity change, negative = inhibition, usual class: inhibitors. 4.4% of 390,000 active. AID 504339; note: potency is the fitted concentration of half-maximal effect; % is set by controls: 0 for no effect and ±100 for the full control effect; nearly all actives have a fitted effect of over 50% in size
# HP1b binding inh: HP1-beta chromodomain-methylated histone interaction inhibition | P83916 | AlphaScreen HP1-beta / biotin-H3K9me3 peptide binding | Potency, µM (series often up to 114 µM), for inactives: top-dose activity change, negative = inhibition, hits mostly inhibitors | 0.56% of 390,000 active; note: potency is the fitted concentration of half-maximal effect; nearly all actives have a fitted effect of over 70% in size
#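 HP1-beta protein (50 nM final) preincubated 30 min at room temperature with biotinylated H3(1-18)K9me3 peptide (50 nM) in PBS pH 7.4, 0.01% Tween-20, then compound added for 30 min. AlphaScreen streptavidin donor/nickel chelate acceptor beads (10 ug/mL final), 30 min dark, luminescence read.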
# G9a block: G9a (human) methyltransferase inhibition; Q96KQ7; G9a H3K9 monomethylation, AlphaScreen, 2 h; Potency, µM (highest dose often 102 µM), for the others: top-dose activity, negative = inhibition, most hits filed as inhibitors; 8.8% of 350,000 active; AID 504332; note: potency is the fitted concentration of half-maximal effect; % is set by controls: 0 for no effect and ±100 for the full control effect; nearly all actives have a fitted effect of over 75% in size
#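 G9a (20 nM) was preincubated 15 min with compound, then reacted 2 h at room temperature with 500 nM biotin-H3K9 peptide and 20 µM SAM. Monomethyl-H3K9 detected by AlphaScreen using anti-H3K9me1 antibody.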
# PI5P4Ka inh: inhibitors of human PI5P4K alpha. P48426. PI5P4Kalpha enzyme, ADP-Glo luminescence, 60 min; active compounds read low. max response, %. 1.2% of 330,000 active; active = max response of -50% or lower; inconclusive = between -30% and -50%; inactive = -30% or higher; note: value at the top dose of about 77 µM; % is set by controls: 0 for no effect and ±100 for the full control effect
#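 Human PI5P4Kalpha with substrate in 0.038 M HEPES pH 7.4, 0.28 mM EGTA, 0.1% CHAPS, 5% DMSO; reaction started with 5 microM ATP (final), 60 min at room temperature. ADP formed read by ADP-Glo luminescence.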
# PLK1 PBD block: blocks phosphopeptide binding to human PLK1 polo-box domain. Plk1 PBD binding of FITC phosphopeptide, fluorescence polarization. 2.8% of 360,000 active. Potency, µM, for inactives: max response, negative = inhibition, actives largely listed as inhibitors. P53350; note: potency is the fitted concentration of half-maximal effect; series mostly up to about 57 µM; % is set by controls: 0 for no effect and ±100 for the full control effect; nearly all actives have a fitted effect of over 65% in size
# * hit, by the source's call; ? = inconclusive; nt = no result shown; [ ] = another dose, or the depositor's remark. Unless noted, calls come from the whole dose curve; as a rule, active = well fitted curve in the direction sought with a large enough effect; inconclusive = small, poorly fitted or top-dose-only effect, or another doubt; inactive = no such curve, though single readings can be large; an effect the other way counts as inactive or inconclusive.
SMILES,BAZ2B inh,JMJD2A Tudor,HP1b binding inh,G9a block,PI5P4Ka inh,PLK1 PBD block
C/C(=N\NC(=O)c1cnccn1)c1ccc([N+](=O)[O-])cc1,-4%,22µM*,14%,10%,-1,5%
COc1cc(C2c3c(n[nH]c3C)C(=O)N2c2ccc(C)cc2)ccc1O (centres undefined),-6%,35%,46%,50µM*,1,?
Cc1cccc(C)c1OCC(C)N (centres undefined),-36%,-24%,19%,-2%[59 µM],3,-12%
O=C(Nc1ccnn1C1CCN(C2CCCC2)CC1)c1ccccc1,9%,-5%,13%,22%,3,0%
COc1ccccc1C(=O)NC(=O)COC(=O)CCS(=O)(=O)c1ccc(C)cc1,8%,0%,27%,4%,-1,-1%
OCC1(Cc2ccccc2C(F)(F)F)CCN(Cc2ccccc2)CC1,-16%,-13%,27%,-6%,-3,-1%
Clc1cccc(N2CCN(c3nc4ccccc4c4nc(-c5ccccc5)nn34)CC2)c1,2%,-5%,20%,9%[59 µM],nt,nt
O=C(CN1CCN(S(=O)(=O)c2ccc(Br)cc2)CC1)N/N=C/c1ccc(Br)s1,?,-35%,-5%,3%[59 µM],1,24µM*
COc1ccc(CC(=O)OCC(=O)Nc2ccc3[nH]c(=O)[nH]c3c2)cc1,9%,-10%,19%,?,1,-1%
O=C(NCC[C@H]1CC[C@@H](NC(=O)C2CCOCC2)[C@@H](CO)O1)Nc1ccc(Cl)cc1,nt,nt,nt,nt,1,1%
Cc1ccccc1Nc1cc(C(=O)NCCCN2CCN(c3cccc(Cl)c3)CC2)c2ccccc2n1,-13%,?,18%,?,nt,nt
CC(C)(C)c1ccc(S(=O)(=O)NCC(=O)Nc2sc3c(c2C(N)=O)CCCC3)cc1,2%,-29%[11.4 µM],-6%,50µM*,3,27µM*
CCOc1cc(C2C(C(=O)c3ccc(C)o3)=C(O)C(=O)N2CCc2ccccc2)ccc1O (centres undefined),?,?,15%,45µM*,-7,-7%
Cc1c(Cl)sn(-c2ccc(Cl)cc2)c1=O,40µM*,3.2µM*,?,0.71µM*,-73*,2.7µM*
Fc1ccccc1-c1cc2ncccc2cn1,56µM*,?,46%,-4%[0.501 µM],0,-2%
O=C(NCc1ccncc1)C12CC3CC(CC(C3)C1)C2,2%,-15%,15%,6%[59 µM],0,-3%
CCC(=O)Nc1ccc(Cl)c(NC(=S)NC(=O)c2ccco2)c1,2%,-31%,0%,?,1,27µM*
COc1cc2c(cc1NCc1ccc3c(c1)OCO3)oc1ccccc12,32µM*,?,?,?,11,3%
COc1ccc(Cn2c(=O)c3cccnc3n(Cc3cccc(F)c3)c2=O)cc1,4%,29%,73%,59%[59 µM],nt,nt
CCC(=O)N1CCN(c2ccc(Cl)cc2NC(=O)c2ccc([N+](=O)[O-])o2)CC1,-13%,-12%,7%,?,-6,-19%
CC(NC(=O)Cc1ccc(Br)cc1)c1ccccc1 (centres undefined),5%,-13%,15%,-9%,-1,-10%
CN1CCN(C2Cc3ccccc3Sc3ccc(Cl)cc32)CC1 (centres undefined),-37%,79µM*,-25%,?,18,-8%
COc1ccc(CN2CCN(CCCc3ccccc3)CC2)c(OC)c1,32µM*,nt,nt,4µM*,nt,nt
COCC(=O)Nc1nc2n(n1)C(c1ccccc1)CC(c1ccc(OC)cc1)N2 (centres undefined),?,56µM*,32%,?,nt,-27%
Cc1c(C=Nc2ccc(S(=O)(=O)CCO)cc2)c(O)[nH]c(=O)c1C#N,nt,-10%,52%,nt,-78*,-8%
SMILES,BAZ2B inh,JMJD2A Tudor,HP1b binding inh,G9a block,PI5P4Ka inh,PLK1 PBD block
CC1CC(=O)N(C)c2ccc([N+](=O)[O-])cc2N1 (centres undefined),9%,-2%,20%,8%[59 µM],-3,0%
O=C(O)Cc1nc2nc3c(c(=O)n2[nH]1)CCCC3,-3%,10µM*,7%,?,nt,-2%
Cc1ccc(S(=O)(=O)NC2OC(=O)C(Cl)=C2Cl)cc1 (centres undefined),79µM*,-9%,27%,?,-6,-25%
Cc1ccc(NC(=O)CCCCCN2C(=O)[C@@H]3Cc4ccccc4CN3C2=O)c(Cl)c1,1%,-7%,34%,11%[0.0925 µM],14,-8%
COc1ccc(NC(=O)c2cc(-c3ccccc3O)no2)cc1,-28%,?,-16%,13µM*,nt,nt
CCN(C(=S)Nc1cccc2ccccc12)c1ccccc1,nt,nt,nt,nt,?,-22%
Cc1cc(C)n(NC(=S)NC2CCCC2)c(=O)c1C#N,-14%,11µM*,33%,-2%,-8,-11%
C#CCOCCOCCOCCNc1nc(N2CCOCC2)nc(N2CCN(C(=O)CCCCCCCCCCNC(=O)[C@@H]([C@H](C)CC)n3cc(CCCCCN)nn3)CC2)n1,?,?,7%,10%[2.33 µM],-6,7%
CCOC(=O)c1ccc(N2C(=O)c3[nH]nc(-c4ccc(OC)cc4)c3C2c2cccc(O)c2)cc1 (centres undefined),nt,-29%,28%,-20%[59 µM],nt,nt
CN(C)CCCN(C(=O)c1ccc(C(=O)c2ccccc2)cc1)c1nc2ccc(F)cc2s1,?,-2%,44%,?,2,7%
COc1ccc(Cl)cc1Cn1c(C)c(C(=O)NCc2cccc(Cl)c2)sc1=O,nt,nt,nt,nt,-2,-7%
C[C@@H](/C=C/c1ccc2ccccc2c1)C1COC(=O)C[C@H]1O (some centres undefined),nt,-16%,38%,nt,nt,nt
Cc1cccc2c(=O)c(-c3ccc4c(c3)OCO4)c(NC(=O)c3ccco3)oc12,-15%,?,10%,5%[0.0925 µM],-6,24µM*
CC(=O)c1ccc(S(=O)(=O)Nc2ccc(C(=O)N3CCC3)cc2)cc1,2%,-4%,25%,-35%,1,-3%
CN(C)c1ccc(NC(=O)CN2CCN(CC(=O)Nc3ccc(F)cc3)CC2)cc1,?,-5%[57.1 µM],-13%,25µM*,-6,-5%
Cc1ccc(Nc2c(-c3ccc(C)o3)nc3cnccn23)cc1,?,40µM*,?,32µM*,-10,14µM*
COc1ccc(OC)c(COC(=O)c2cccc(S(=O)(=O)N3CCCCC3)c2)c1,nt,5%,34%,nt,4,-17%
COc1ccc(CCNc2ncnc3nc[nH]c23)cc1,nt,-2%,29%,nt,nt,nt
COc1ccc(C2NS(=O)(=O)N=C2N)cc1 (centres undefined),0%,-15%[11.4 µM],8%,10%,3,19µM*
Cc1ccccc1NC(=O)c1cccc(NC(=O)c2c(C(=O)O)cccc2[N+](=O)[O-])c1,nt,0%,23%,nt,3,-6%
O=C(NC(=S)Nc1ccc(O)cc1)C1CCCC1,-5%,-24%,24%,-3%[12.7 µM],-1,-8%
Cc1[nH]c2ccc(-c3n[nH]c(=S)n3C)cc2c1C,?,4.5µM*,?,4µM*,nt,-13%
